Values joined by “and” are separate entries in the source; they are usually repeats but may differ in a detail not shown here. Identical values can stand only once. Hit rate of the full screen: of about 5,500 compounds, about 2,000 (36%) were called active. About 18% were inconclusive and are not listed. No stated cut-off is given here; in the data, active means normalized growth mostly below about 0.91 (no sharp cut-off); inconclusive means no clear call, values can overlap the other calls; inactive means mostly above about 0.92. The list shows a part of the results.
Assay: chemical genetic growth profiling, strain panel (AID 1159580);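 further: tested at 20 µM; growth read once vehicle control cultures reached saturation at 30 °C; 1 = growth at the plate median or of vehicle wells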
Conditions: S. cerevisiae deletion strains, growth OD

Measured: normalized growth

C=CCN1CC[C@]23c4c5ccc(O)c4OC2C(=O)CC[C@@]3(O)[C@H]1C5 (stereo partly specified)
inactive: locus YAL013W, strain DEP1, stronger effect = lower value 1.01 | locus YAL021C, strain ccr4, stronger effect = lower value 0.935 | locus YAL026C, strain drs2, stronger effect = lower value 0.979 | locus YAL030W, strain snc1, stronger effect = lower value 0.974 | locus YBL061C, strain skt5, stronger effect = lower value 0.978 | locus YBR009C, strain hhf1, stronger effect = lower value 0.987 | locus YBR021W, strain FUR4, stronger effect = lower value 1.01 | locus YBR023C, strain chs3, stronger effect = lower value 0.972 | locus YBR171W, strain sec66, stronger effect = lower value 0.974 | locus YBR229C, strain ROT2, stronger effect = lower value 1 | locus YBR231C, strain swc5, stronger effect = lower value 0.969 | locus YBR279W, strain paf1, stronger effect = lower value 0.955 | locus YCL011C, strain gbp2, stronger effect = lower value 0.941 | locus YCL016C, strain dcc1, stronger effect = lower value 0.986 | locus YCL029C, strain bik1, stronger effect = lower value 0.996 | locus YCL061C, strain MRC1, stronger effect = lower value 0.979 | locus YCL069W, strain vba3, stronger effect = lower value 0.946 | locus YCR088W, strain abp1, stronger effect = lower value 0.98 | locus YDL005C, strain med2, stronger effect = lower value 0.943 | locus YDL035C, strain GPR1, stronger effect = lower value 1.02 | locus YDL040C, strain nat1, stronger effect = lower value 0.967 | locus YDL074C, strain BRE1, stronger effect = lower value 1.05 | locus YDL101C, strain DUN1, stronger effect = lower value 1.02 | locus YDL134C, strain PPH21, stronger effect = lower value 1 | locus YDL185W, strain tfp1, stronger effect = lower value 1.01 | locus YDL192W, strain arf1, stronger effect = lower value 0.988 | locus YDR001C, strain nth1, stronger effect = lower value 0.971 | locus YDR069C, strain doa4, stronger effect = lower value 0.943 | locus YDR101C, strain arx1, stronger effect = lower value 0.989 | locus YDR137W, strain rgp1, stronger effect = lower value 0.959 | locus YDR150W, strain NUM1, stronger effect = lower value 1 | locus YDR159W, strain sac3, stronger effect = lower value 0.962 | locus YDR162C, strain NBP2, stronger effect = lower value 1.01 | locus YDR195W, strain ref2 0.955 | locus YDR297W, strain sur2, stronger effect = lower value 0.962 | locus YDR318W, strain mcm21, stronger effect = lower value 1 | locus YDR334W, strain swr1, stronger effect = lower value 0.95 | locus YDR335W, strain msn5, stronger effect = lower value 0.974 | locus YDR388W, stronger effect = lower value 1 | locus YDR392W, strain spt3, stronger effect = lower value 0.877 | locus YDR502C, strain sam2, stronger effect = lower value 0.984 | locus YEL003W, strain gim4, stronger effect = lower value 0.936 | locus YEL037C, strain rad23, stronger effect = lower value 0.954 | locus YEL061C, strain CIN8 (second series), stronger effect = lower value 0.962 | locus YEL061C, strain CIN8, stronger effect = lower value 1.01 | locus YER015W, strain faa2, stronger effect = lower value 0.97 | locus YER016W, strain bim1, stronger effect = lower value 0.972 | locus YER110C, stronger effect = lower value 0.992 | locus YER111C, strain swi4, stronger effect = lower value 0.97 | locus YER155C, strain BEM2 (second series), stronger effect = lower value 0.979 | locus YER155C, strain BEM2, stronger effect = lower value 1.01 | locus YER167W, strain BCK2, stronger effect = lower value 0.989 | locus YFR010W, strain ubp6, stronger effect = lower value 0.953 | locus YGL078C, strain dbp3, stronger effect = lower value 1 | locus YGL086W, strain mad1, stronger effect = lower value 0.993 | locus YGL167C, strain pmr1, stronger effect = lower value 0.961 | locus YGL173C, strain kem1, stronger effect = lower value 0.971 | locus YGL227W, strain vid30, stronger effect = lower value 0.97 | locus YGL240W, strain doc1, stronger effect = lower value 0.961 | locus YGL248W, strain PDE1, stronger effect = lower value 1.01 | locus YGL253W, strain hxk2, stronger effect = lower value 0.974 | locus YGR078C, strain PAC10, stronger effect = lower value 1.03 | locus YGR135W, strain pre9, stronger effect = lower value 0.99 | locus YGR229C, strain SMI1, stronger effect = lower value 1 | locus YGR252W, strain gcn5, stronger effect = lower value 0.997 | locus YHR013C, strain ard1, stronger effect = lower value 0.926 | locus YHR027C, strain rpn1, stronger effect = lower value 0.97 | locus YHR030C, strain SLT2, stronger effect = lower value 1 and 0.989 | locus YHR079C, strain IRE1 (second series), stronger effect = lower value 1 | locus YHR094C, strain hxt1, stronger effect = lower value 1 | locus YHR129C, strain ARP1, stronger effect = lower value 1.01 | locus YHR142W, strain chs7, stronger effect = lower value 0.946 | locus YHR200W, strain rpn10, stronger effect = lower value 0.998 | locus YIL066C, strain RNR3, stronger effect = lower value 1.01 | locus YIL073C, strain SPO22, stronger effect = lower value 1.02 | locus YIL125W, strain kgd1, stronger effect = lower value 0.997 | locus YIR030C, strain dcg1, stronger effect = lower value 0.997 | locus YJL092W, strain hpr5, stronger effect = lower value 0.957 | locus YJL095W, strain BCK1 (second series), stronger effect = lower value 0.978 | locus YJL095W, strain BCK1, stronger effect = lower value 1.02 and 1 | locus YJL115W, strain asf1, stronger effect = lower value 0.957 | locus YJL129C, strain trk1, stronger effect = lower value 0.917 | locus YJL134W, strain LCB3, stronger effect = lower value 1.01 | locus YJL154C, strain vps35, stronger effect = lower value 0.971 | locus YJL164C, strain tpk1, stronger effect = lower value 0.984 | locus YJL166W, strain qcr8, stronger effect = lower value 0.959 | locus YJL168C, strain set2, stronger effect = lower value 1 | locus YJL187C, strain SWE1 (second series), stronger effect = lower value 1.03 | locus YJL187C, strain SWE1, stronger effect = lower value 0.964 | locus YJR043C, strain POL32, stronger effect = lower value 1.03 | locus YJR066W, strain TOR1, stronger effect = lower value 0.949
